PubChem BioAssay (NCATS)
Results filed as inconclusive are left out. A number with no mark means an inactive call. Calls of active or inactive are those of the source. Calls follow the shape of the dose curve; as a rule, active = well fitted inhibition curve with a large enough effect; inconclusive = small, poorly fitted or top-dose-only effect; inactive = flat fitted curve, though single readings scatter.

Each compound was assayed on TAB109 (assay: qHTS profiling for inhibitors of Plasmodium falciparum proliferation (AID 504749; also: nearly all actives have a fitted effect of over 60% in size;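 as to activity, negative = inhibition: 0% = DMSO vehicle and full inhibition = artemisinin control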)). Settings: P. falciparum in erythrocytes, SYBR Green DNA, 72 h; series mostly up to 28.7 µM; activity, negative = inhibition: at the top concentration.
Summary of the method: (§1)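 SYBR Green fluorescence (ex 485 nm, em 535 nm) reports parasite DNA after 72 h compound exposure of infected red cells at 0.3% parasitemia, 2.5% hematocrit; signal normalized to 0.29 uM artemisinin and vehicle wells.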
Potency is read from the fitted curve at half-maximal effect.

SMILES	activity, negative = inhibition	Potency
CCCCCl	6.75%	
CCC(=O)O[C@@](Cc1ccccc1)(c1ccccc1)[C@@H](C)CN(C)C	-26.7% [at 12.8 µM]	
ClC(Cl)(Cl)Cl	6.26%	
N#CC(C#N)=Cc1cc(O)c(O)c(O)c1		3.98 µM (active)

What follows are compounds tested on TAB113 in the same assay as above. Settings: P. falciparum in erythrocytes, SYBR Green DNA, 72 h; series mostly up to 28.7 µM; activity, negative = inhibition: at the top concentration.
Summary of the method: as §1

SMILES	Potency	activity, negative = inhibition
CC(C)(C)c1cc(O)ccc1O	12.6 µM (active)	
CCOC(=O)c1ccccc1C(=O)OCC		-1.67%
OC(c1ccccc1)(c1ccccc1)C1CN2CCC1CC2 (stereo unspecified)		-9.12%
CCCC(C)(COC(N)=O)COC(=O)NC1CC1 (stereo unspecified)		12.3%
CCN(CC)C(=O)/C(Cl)=C(\C)OP(=O)(OC)OC		6.94%
CN1[C@@H]2CC[C@H]1CC(OC1c3ccccc3CCc3ccccc31)C2 (stereo partly specified)		-9.42% [at 12.8 µM]
CCCC(=O)OC(C(Cl)(Cl)Cl)P(=O)(OC)OC (stereo unspecified)		-0.38%
CCOP(=O)(OCC)O/C(=C/Cl)c1ccc(Cl)cc1Cl		-16.6%
O=C(CS(=O)C(c1ccccc1)c1ccccc1)NO (stereo unspecified)		14.7%
C=CCN=C=S		7.7%
CC(N)Cc1ccc(O)cc1 (stereo unspecified)		11.9%
c1cc2c(c(NC3=NCCN3)c1)CCCC2		4.05%
O=C(NCNC(=O)NC1C(=O)NC(=O)N1CO)NC1C(=O)NC(=O)N1CO (stereo unspecified)		11.3%
CCC1C(C)=NN=C(c2ccc(OC)c(OC)c2)c2cc(OC)c(OC)cc21 (stereo unspecified)		-8.34%
O=Cc1ccco1		-1.93%
O=C(NC(=O)c1c(F)cccc1F)Nc1ccc(Cl)c(Oc2ncc(C(F)(F)F)cc2Cl)c1		-23.7%
O=c1c2ccccc2[se]n1-c1ccccc1	11.2 µM (active)	
C/C(=C\c1csc(C)n1)[C@@H]1C[C@@H]2O[C@]2(C)CCC[C@H](C)[C@H](O)[C@@H](C)C(=O)C(C)(C)[C@@H](O)CC(=O)O1	0.0035 µM (active)	
CCCN1CCCC2Cc3[nH]ncc3CC21 (stereo unspecified)		3.11%
CCC(C)(S(=O)(=O)CC)S(=O)(=O)CC		0.137%
COc1ccc2c(c1OC)C(=O)OC2C1c2cc3c(cc2CCN1C)OCO3 (stereo unspecified)		8.54%
C=CCC1(C(C)CCC)C(=O)N=C(S)NC1=O (stereo unspecified)		-8.62%
CCOc1ccc2c3c1O[C@H]1[C@@H](O)C=C[C@H]4[C@@H](C2)N(C)CC[C@@]341		-8.35%
CCCCCl		6.56%
CCC(=O)O[C@@](Cc1ccccc1)(c1ccccc1)[C@@H](C)CN(C)C		-15.8% [at 12.8 µM]
ClC(Cl)(Cl)Cl		4.21%
COC([CH2][Hg])CNC(=O)c1ccccc1OCC(=O)O (stereo unspecified)		8.05%
